Source: PubChem BioAssay (NCI)
The panel holds about 79,000 compounds, 15% with a hit somewhere; the sample as a whole holds those more often. No stated cut-off is given here; in the data, active means growth inhibition above about 70%; inactive means the rest.

Columns and labels:
[1] = NCI Yeast Anticancer Drug Screen. Data for the rad50 strain (AID 155);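 further: 0% = growth of vehicle-only cultures of the same strain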; settings: S. cerevisiae rad50 strain growth inhibition, hits give high values; at 50.0 µM unless noted
In short: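 Vehicle-treated cultures provide the reference for the growth inhibition reported for compound-exposed, repair-deficient yeast.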

[2] = NCI Yeast Anticancer Drug Screen. Data for the mec2-1 strain (AID 157); settings: S. cerevisiae mec2-1 strain, hits give high values; at 50.0 µM unless noted
In short: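 Growth inhibition is read against vehicle-treated controls after compound exposure of the mec2-1 yeast strain, which is defective in DNA damage repair or cell cycle control.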

[3] = NCI Yeast Anticancer Drug Screen. Data for the sgs1 mgt1 strain (AID 161);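 further: 0% = growth of cultures given vehicle only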; settings: S. cerevisiae sgs1 mgt1 strain, hits give high values; at 50.0 µM unless noted
In short: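 Percent growth inhibition was derived by comparing compound-exposed mutant yeast with vehicle-exposed cultures. The strain carries alterations in DNA damage repair.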

[4] = NCI Yeast Anticancer Drug Screen. Data for the cln2 rad14 strain (AID 165);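 further: 0% = growth equal to vehicle treated cultures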; settings: S. cerevisiae cln2 rad14 strain, hits give high values; at 50.0 µM unless noted
In short: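 Growth inhibition, relative to vehicle-treated controls, is the read-out. The test organism is a yeast strain with defined genetic alterations, cln2 rad14.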

[5] = NCI Yeast Anticancer Drug Screen. Data for the bub3 strain (AID 167); settings: S. cerevisiae bub3 mutant strain, hits give high values; at 50.0 µM unless noted
In short: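 Mutant yeast screening strain plus compound; vehicle-treated cultures serve as the 0% inhibition reference.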

[6] = NCI Yeast Anticancer Drug Screen. Data for the mlh1 rad18 strain (AID 175); settings: S. cerevisiae mlh1 rad18 strain growth inhibition, hits give high values; at 50.0 µM unless noted
In short: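 Cells of a genetically altered yeast strain, deficient in DNA damage repair, were treated with compound. Their growth was then compared with that of vehicle-treated cultures to give inhibition.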

Measured: growth inhibition

Cc1cc(Cl)ccc1NC(=O)CC/C(CC(=O)C(C)C)=N\NC(=O)C[n+]1ccccc1
inactive: [1] -43.9% | [2] 3.45% | [3] -20.4% | [4] -15.2% | [5] -30.6% | [6] -32.8%

CC1(C)SC=C2C1=CSC2(C)C
inactive: [1] 0.2% | [2] 2.1% | [3] -6.35% | [4] -26.2% | [5] 4.6% | [6] -3.65%

Cc1ccc(S(=O)(=O)N2CCCSCC2)cc1
inactive: [1] -11.6% | [2] -6.7% | [3] -17.5% | [4] -6.95% | [5] -11.6% | [6] -16.1%
